# Laboratory results: PubChem BioAssay (EPA / NIEHS)
# Results filed as inconclusive are left out. Calls of active or inactive are those of the source. How the source made its calls: active means hit-call score of the fitted dose curve at least 0.9, where 1 is the maximum; inconclusive means response in the unintended direction; inactive means score below 0.9.
# How the values were obtained:
# [1] = TOX21_p53_BLA_p2_viability: Viability Assessment in the Tox21 HCT-116 p53 Agonism Beta-lactamase Assay, Phase 2 (AID 2283591);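 further: compound exposure lasted 16 h at 37 °C; actives lower the ATP signal meaning cytotoxicity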
# Summary of the method: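 Cytotoxicity readout: CellTiter-Glo ATP luminescence, 30 min at room temperature, after the beta-lactamase read. Cells were HCT116 exposed 16 h at 37C to compounds pin-transferred at 217-fold dilution from DMSO stocks.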
# [2] = TOX21_p53_BLA_p3_viability: Viability Assessment in the Tox21 HCT-116 p53 Agonism Beta-lactamase Assay, Phase 3 (AID 2283593);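 further: cells exposed to compound for 16 h before reading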
# Summary of the method: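 Cellular ATP was quantified by CellTiter-Glo luminescence, read after 30 min at room temperature. Beforehand, HCT116 cells (4000/well) received compound 5 h post-seeding, 217-fold diluted from DMSO, then incubated 16 h at 37C.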
# [3] = target: Cellular tumor antigen p53 (Homo sapiens) (UniProt P04637); assay: TOX21_p53_BLA_p3_ratio: Tox21 HCT-116 p53 Agonism Beta-lactamase Assay, Ratio, Phase 3 (AID 2283596)
# Cellular tumor antigen p53 (Homo sapiens), sequence (P04637 whole entry, looked up): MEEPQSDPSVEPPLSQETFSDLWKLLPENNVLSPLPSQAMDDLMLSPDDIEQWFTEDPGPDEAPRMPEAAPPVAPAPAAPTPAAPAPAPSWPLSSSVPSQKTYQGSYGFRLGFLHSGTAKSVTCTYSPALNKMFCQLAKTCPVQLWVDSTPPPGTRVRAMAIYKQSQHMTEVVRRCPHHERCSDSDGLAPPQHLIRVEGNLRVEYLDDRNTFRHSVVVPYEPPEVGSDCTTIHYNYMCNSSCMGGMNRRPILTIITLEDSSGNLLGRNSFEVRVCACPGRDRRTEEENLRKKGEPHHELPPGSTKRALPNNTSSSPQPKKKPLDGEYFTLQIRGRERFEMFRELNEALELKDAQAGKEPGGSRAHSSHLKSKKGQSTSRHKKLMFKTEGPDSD
# Summary of the method: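 HCT116 p53-bla cells (4000/well) given compound in DMSO (217-fold dilution) after 5 h, incubated 16 h at 37C. CCF4-AM substrate 2 h at room temperature; 460/530 nm emission ratio, gain fitted against DMSO.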
# [4] = target: Cellular tumor antigen p53 (Homo sapiens) (UniProt P04637); assay: TOX21_p53_BLA_p5_ratio: Tox21 HCT-116 p53 Agonism Beta-lactamase Assay, Ratio, Phase 5 (AID 2283599)
# Summary of the method: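 Beta-lactamase reporter ratio (blue 460 nm over green 530 nm, 405 nm excitation) after 2 h CCF4-AM loading, in HCT-116 cells exposed 16 h at 37 C to compounds pinned at 217-fold dilution. Increases relative to DMSO baseline scored.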
# [5] = target: Cellular tumor antigen p53 (Homo sapiens) (UniProt P04637); assay: TOX21_p53_BLA_p4_ratio: Tox21 HCT-116 p53 Agonism Beta-lactamase Assay, Ratio, Phase 4 (AID 2283601)
# Summary of the method: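 Signal is the blue/green (460nm/530nm) ratio of cleaved versus uncleaved CCF4-AM substrate, read after 2 h substrate loading. Cells were HCT116 carrying the p53-responsive beta-lactamase reporter, dosed 16 h at 37C, 5% CO2; CellTiter-Glo measured in parallel.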
# [6] = TOX21_p53_BLA_p4_viability: Viability Assessment in the Tox21 HCT-116 p53 Agonism Beta-lactamase Assay, Phase 4 (AID 2283597);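 further: hits lower the luminescence signal meaning cytotoxicity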
# Summary of the method: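 Cells plated, 5 h pre-incubation; DMSO compounds pinned (217-fold dilution); 16 h, 37C/5% CO2; CCF4-AM 2 h RT; CellTiter-Glo 30 min RT; luminescence read.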
# [7] = TOX21_p53_BLA_p5_viability: Viability Assessment in the Tox21 HCT-116 p53 Agonism Beta-lactamase Assay, Phase 5 (AID 2283600)
# Summary of the method: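 4000 cells/well; 5 h pre-incubation; DMSO compounds pin-transferred, 217-fold dilution; 16 h, 37C/5% CO2; CCF4-AM 2 h RT; CellTiter-Glo 30 min RT; luminescence.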
compound,measurement,setting,value
O=C(OCCN1CCCCC1)C(O)(c1ccccc1)c1ccccc1,outcome,[1],inactive
same,AC50,[2],42400 nM (active)
same,outcome,[3],inactive
same,outcome,[4],inactive
same,outcome,[5],inactive
S=C=NCCc1ccccc1,outcome,[1],inactive
same,outcome,[2],inactive
same,AC50,[3],59300 nM (active)
same,outcome,[4],inactive
CC(=O)O[C@H]1C[C@H](O[C@H]2[C@@H](O)C[C@H](O[C@H]3[C@@H](O)C[C@H](OC4CC[C@@]5(C)C(CC[C@@H]6[C@@H]5CC[C@]5(C)[C@@H](C7=CC(=O)OC7)[C@@H](O)C[C@]65O)C4)O[C@@H]3C)O[C@@H]2C)O[C@H](C)[C@H]1O[C@@H]1O[C@H](CO)[C@@H](O)[C@H](O)[C@H]1O (some centres undefined),AC50,[1],463 nM (active)
same,AC50,[2],683 nM (active)
same,AC50,[6],582 nM (active)
same,AC50,[7],473 nM (active)
N#C/C(N)=C(/N)C#N,outcome,[1],inactive
same,outcome,[2],inactive
same,outcome,[3],inactive
same,outcome,[7],inactive
same,outcome,[5],inactive
CCCCCCCCCCCCCCCCCC(=O)O,outcome,[1],inactive
same,outcome,[2],inactive
same,outcome,[6],inactive
same,outcome,[7],inactive
CCCCCCCCCCCCCCCCCCn1cc[n+](C)c1,outcome,[1],inactive
same,outcome,[2],inactive
same,outcome,[3],inactive
same,outcome,[6],inactive
same,outcome,[5],inactive
CCN(CC)C(=O)N[C@H]1C[C@@H]2c3cccc4[nH]cc(c34)C[C@H]2N(C)C1,outcome,[1],inactive
same,outcome,[2],inactive
same,outcome,[3],inactive
same,outcome,[6],inactive
same,outcome,[7],inactive
c1ccc2c(c1)Sc1ccccc1N2CC1CN2CCC1CC2 (centres undefined),outcome,[1],inactive
same,outcome,[2],inactive
same,outcome,[3],inactive
same,AC50,[6],29100 nM (active)
same,outcome,[7],inactive
COc1ccc2c(c1OC)C(=O)O[C@@H]2[C@H]1c2cc3c(cc2CCN1C)OCO3,outcome,[1],inactive
same,outcome,[2],inactive
same,outcome,[3],inactive
same,outcome,[4],inactive
same,outcome,[7],inactive
same,outcome,[5],inactive
O=[N+]([O-])[O-].[Tl+],outcome,[1],inactive
same,outcome,[2],inactive
same,outcome,[6],inactive
CO[C@H]1[C@@H](O)C[C@H](O[C@H]2[C@@H](O)C[C@H](O[C@H]3[C@@H](O)C[C@H](O[C@H]4CC[C@@]5(C)[C@H](CC[C@@H]6[C@@H]5C[C@@H](O)[C@]5(C)[C@@H](C7=CC(=O)OC7)CC[C@]65O)C4)O[C@@H]3C)O[C@@H]2C)O[C@@H]1C,AC50,[1],109 nM (active)
same,AC50,[2],101 nM (active)
same,outcome,[3],inactive
same,AC50,[6],98.4 nM (active)
same,AC50,[7],83.6 nM (active)
same,outcome,[5],inactive
CC(C)C(Nc1ccc(C(F)(F)F)cc1Cl)C(=O)OC(C#N)c1cccc(Oc2ccccc2)c1 (centres undefined),outcome,[1],inactive
same,outcome,[2],inactive
same,AC50,[3],87300 nM (active)
same,outcome,[4],inactive
same,outcome,[5],inactive
CCc1cc(OC)c(C[C@@H](C)N)cc1OC,outcome,[1],inactive
same,outcome,[2],inactive
same,outcome,[6],inactive
same,outcome,[4],inactive
same,outcome,[5],inactive
O=[N+]([O-])C(Br)Br,outcome,[1],inactive
same,outcome,[2],inactive
same,outcome,[3],inactive
same,outcome,[4],inactive
same,outcome,[7],inactive
same,outcome,[5],inactive
CSCCCN=C=S,outcome,[1],inactive
same,outcome,[2],inactive
same,AC50,[3],20900 nM (active)
same,outcome,[4],inactive
same,outcome,[7],inactive
ClC(Cl)(Cl)Br,outcome,[1],inactive
same,outcome,[2],inactive
same,outcome,[3],inactive
same,outcome,[6],inactive
same,outcome,[4],inactive
same,outcome,[5],inactive
